# Laboratory results from PubChem BioAssay (NCATS).
# Active and inactive are the calls of the source. Calls come from the whole dose curve; as a rule, active = well fitted activation curve with a large enough effect; inconclusive = small, poorly fitted or top-dose-only effect; inactive = flat fitted curve, though single readings scatter.
# Test: Cellular Toxicity (caspase-3) SK-N-SH (AID 661);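 for caspase-3 activation: 0% = DMSO basal and 100% = 10 µM staurosporine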
# Details: SK-N-SH caspase-3 activation, qHTS; series mostly up to 91.7 µM; caspase-3 activation: at the top concentration
# Text: NIH Chemical Genomics Center [NCGC]
# NIH Molecular Libraries Screening Centers Network [MLSCN]
# National Institutes of Environmental Health Sciences [NIEHS]
# National Toxicology Program [NTP]
# We have developed a 1536-well cell-based assay for quantitative high throughput screening (qHTS) against a number of cell lines to determine in vitro caspase 3/7 activity of small molecules. This particular assay uses the SK-N-SH cell line which is derived from human neuroblastoma.
# NCGC Assay Protocol Summary:
# The Caspase-Glo 3/7 assay (Promega) is a homogeneous method to measure caspase-3 and caspase-7 activities in cultured cells. The quantitation of caspase 3/7 activity is based on the cleavage of a peptide-aminoluciferin substrate. After caspase cleaves the substrate the free aminoluciferin is liberated and serves as the substrate of luciferase, which generates the light. The luminescent signal is proportional to amount of caspase 3/7 activity present.
# Using the Caspase-Glo 3/7 assay, the amount of caspase 3/7 activity was measured in the SK-N-SH cell line with complete culture medium following compound treatment for 16 hours. The assay was performed in opaque white 1536-well plates. In the screen, tamoxifen and staurosporine were used as positive controls. Library compounds were measured for their ability to cause the activation of caspase 3/7 in the cell line, as reflected by an increase in luminescence signal, in a concentration-dependent manner. Data were normalized to the controls for basal activity (DMSO only) and 100% stimulation (10 uM staurosporine). AC50 values were determined from concentration-response data modeled with the standard Hill equation.
# qHTS protocol for caspase 3/7 assay in SK-N-SH cells
# [Step] [Parameter] [Value] [Description]
# 1. Reagent; 5 uL; 1500 SK-N-SH cells/well
# 2. Time; 5 hr; 37 °C incubation
# 4. Controls; 23 nL; Tamoxifen 0.23 uM to 100 uM & staurosporine 1.4 pM to 100 uM
# 5. Time; 16 hr; 37 °C incubation
# 6. Reagent; 5 uL; Caspase-Glo 3/7 reagent
# 7. Time; 1 hr; Room Temperature
# 8. Detection; Luminescence; Viewlux plate reader
# Keywords: caspase 3/7, apoptosis, SK-N-SH cell line, luminescence, NTPHTS, NTPHTS_NCGC, NIEHS, EPA, DSSTox, MLSMR, MLSCN, NIH Roadmap, qHTS, NCGC
# Potency is the fitted concentration of half-maximal effect.
SMILES,caspase-3 activation,Potency
c1ccc2sc(SSc3nc4ccccc4s3)nc2c1,0.629% (inactive),
O=C1CN(/N=C/c2ccc([N+](=O)[O-])o2)C(=O)N1,-0.834% (inactive),
CC1(C)S[C@@H]2[C@H](NC(=O)[C@H](N)c3ccccc3)C(=O)N2[C@H]1C(=O)O,-1.32% (inactive),
COc1cc(/C=C/C(=O)CC(=O)/C=C/c2ccc(O)c(OC)c2)ccc1O,13.1% (inactive),
O=c1cc(-c2ccccc2)oc2ccccc12,-1% (inactive),
COc1cc(CNC(=O)CCCC/C=C/C(C)C)ccc1O,0.926% (inactive),
Nc1ccc(O)c([N+](=O)[O-])c1,2.45% (inactive),
CCCOC(=O)c1ccc(O)cc1,,inactive
O=C(O)c1cc(O)c(O)c(O)c1,-2.91% (inactive),
CN(C)CCC(c1ccc(Cl)cc1)c1ccccn1 (stereo not given),-0.372% (inactive),
CCCCCCCCCCCCCCCCCC(=O)O,-1.03% (inactive),
C#C[C@]1(O)CC[C@H]2[C@@H]3CCc4cc(O)ccc4[C@H]3CC[C@@]21C,15.5% (inactive),
O=C(O)/C=C\C(=O)O,2.19% (inactive),
CN1CCC[C@H]1c1cccnc1,-1.75% (inactive),
N=C1N=C(N)c2cc3ccccc3cc21,,31.6 µM (active)
S=c1[nH]c2ccccc2s1,-0.685% (inactive),
CN(C)c1ccc(N=NS(=O)(=O)O)cc1,-2.59% (inactive),
c1cnc2c(c1)ccc1cccnc12,10.5% (inactive),
CN(C)c1ccc(C(=C2C=CC(=[N+](C)C)C=C2)c2ccccc2)cc1,,1 µM (active)
NCCO,1.05% (inactive),
Nc1ccc(O)c(C(=O)O)c1,0.136% (inactive),
CC(C)NCC(O)COc1cccc2ccccc12 (stereo not given),3.59% (inactive),
Nc1nc2ccc([N+](=O)[O-])cc2s1,-1.39% (inactive),
Nc1ccc([N+](=O)[O-])cc1O,-0.228% (inactive),
Oc1ccccc1O,14% (inactive),
